Data from PubChem BioAssay (NCATS).
Records with an inconclusive call do not appear. Active and inactive are the calls of the source. Calls follow the shape of the dose curve; as a rule, active = well fitted cell-killing curve with a large enough effect; inconclusive = small, poorly fitted or top-dose-only effect; inactive = no such curve, though single readings can be large or run the other way.

Experiment: qHTS of pediatric cancer cell lines to identify multiple opportunities for drug repurposing: Primary screen for Rh41 cells (AID 1347108); also: nearly all actives have a fitted effect of over 70% in size;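 as to activity change, negative = cytotoxic: luminescence drop marks cytotoxic hits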
Settings: Rh41 rhabdomyosarcoma viability, CellTiter-Glo luminescence, 48 h; series mostly up to 46 µM; activity change, negative = cytotoxic: at the top concentration
Text: Drug repurposing or repositioning has been offered as a strategy for drug development in oncology programs. This approach has special potential for childhood cancers and other rare or orphan diseases, where the expected return on new drug development has been a disincentive to pharmaceuticals. […] In this project we exploit the poly-pharmacology of drugs to discover new indications via phenotypic screening of a panel of 19 well-characterized cell lines derived from solid tumors seen in children and adolescents. The goal is to identify approved drugs with previously unrecognized anticancer properties that has the potential to reveal new mechanisms and biological processes involved in carcinogenesis or drug resistance. We employed a titration-based paradigm (quantitative high-throughput screening or qHTS), where all compounds were tested at multiple concentrations for their effect on cell viability. Concentration-response curves (CRCs) were derived directly from the primary screen, and both potency and efficacy values were used to identify compounds with robust bioactivity profiles. We screened the NIH Chemical Genomics Center (NCGC) Pharmaceutical Collection (NPC) and Mechanism Interrogation Plate (MIPE) small molecule collections of approved and investigational compounds against these cell lines; and measured metabolically active cells after 48 hours of compound treatment as a proxy for cell viability. […] Assay Submitter: Nathalia J. Martinez, National Center for Advancing Translational Sciences, National Institutes of Health, Rockville, MD, USA; email: natalia.martinez@nih.gov Shen, M et al. Quantitative high-throughput phenotypic screening of pediatric cancer cell lines identifies multiple opportunities for drug repurposing. Oncotarget 2017 Dec 19;9(4):4758-4772. PMID 29435139.
The cells were obtained from University of North Carolina (UNC), Pediatric Preclinical Testing Program (PPT), and Coriell Institute (CI). qHTS cell viability assay: Cells were assayed in growth media at a density of 500-1,000 cells/well. Five microliters of cells were dispensed into 1,536-well, white, solid-bottom, TC-treated plates (Greiner Bio One) using a multidrop dispenser and incubated at 37 degrees C, 5% CO2, under a humidified atmosphere for 5 hours. Twenty-three nanoliters of compounds and controls (neutral control DMSO or positive control bortezomib at final concentration of 2.3 µM) were subsequently transferred by Kalypsys pintool. For primary screens, the MIPE collection was tested at 11-point dilutions (final concentrations range from 0.78 nM to 46 µM) and the NPC collection at 8-point dilutions (final concentrations range from 0.59 nM to 46 µM). Compounds tested in follow-up screens were assayed at 11-point dilutions. Cells were incubated for 48 hours, followed by addition of 3 µL of CellTiter-Glo (Promega). After a 15 min incubation at room temperature, samples were analyzed for luminescence intensity using a ViewLux High-throughput CCD imager equipped with clear filters.
Potency is read from the fitted curve at half-maximal effect.

| SMILES | activity change, negative = cytotoxic | Potency |
| --- | --- | --- |
| COC[C@@H](NC(C)=O)C(=O)NCc1ccccc1 | 35.3% (inactive) | – |
| CCN(CC)CCN1C(=O)CN=C(c2ccccc2F)c2cc(Cl)ccc21 | 7.57% (inactive) | – |
| CN(C)CCN(C)CCc1ccc(Cl)c(Cl)c1 | 22.7% (inactive) | – |
| CCCN1CCC[C@@H]2Cc3[nH]ncc3C[C@H]21 | 17.5% (inactive) | – |
| Cc1cccc(C)c1NC(=O)CN1CCCC1=O | – | inactive |
| CC(=O)Nc1cc([As](=O)(O)O)ccc1O | 15.9% (inactive) | – |
| C[C@]12CCC(=O)C(O)=C1CC[C@@H]1[C@@H]2CC[C@]2(C)C(=O)CC[C@@H]12 | 13.2% (inactive) | – |
| NP(N)(=O)NC(=O)c1ccc(F)cc1 | 20% (inactive) | – |
| N[C@@H]1C[C@H]1c1ccccc1 | 5.22% (inactive) | – |
| O=C(NC(O)C(Cl)(Cl)Cl)NC(O)C(Cl)(Cl)Cl (stereo not given) | 25.3% (inactive) | – |
| N[C@@H](Cc1ccc(Oc2cc(I)c(O)c(I)c2)c(I)c1)C(=O)O | 5.9% (inactive) | – |
| O=C1CC[C@@]2(O)[C@H]3Cc4ccc(O)c5c4[C@@]2(CCN3CC2CC2)[C@H]1O5 | 21.4% (inactive) | – |
| NCC1(CC(=O)O)CCCCC1 | – | inactive |
| CCCN1CCC[C@@H]2Cc3nc(N)ncc3C[C@H]21 | -14.1% (inactive) | – |
| CCC1(C2=NCCN2)Cc2ccccc2O1 (stereo not given) | 19.7% (inactive) | – |
| Cc1ccc(S(=O)(=O)N[C@@H](CCCCN)C(=O)CCl)cc1 | 15.7% (inactive) | – |
| N#CC(C#N)=Cc1ccc(O)c(O)c1 | 19.8% (inactive) | – |
| CCOP(=S)(OCC)Oc1cc(C)nc(C(C)C)n1 | 22.3% (inactive) | – |
| O=P1(NCCCl)OCCCN1CCCl (stereo not given) | – | inactive |
| NCC(O)c1ccc(O)cc1 (stereo not given) | 45.9% (inactive) | – |

| SMILES | activity change, negative = cytotoxic | Potency |
| --- | --- | --- |
| CN(C)[C@@H]1C(=O)C(C(N)=O)=C(O)[C@@]2(O)C(=O)C3=C(O)c4c(O)cccc4[C@@](C)(O)[C@H]3C[C@@H]12 | 21.4% (inactive) | – |
| COc1ccc2c(c1OC)CN1CCc3cc4c(cc3C1C2)OCO4 (stereo not given) | – | inactive |
| CN1C[C@H](CNC(=O)OCc2ccccc2)C[C@@H]2c3cccc4c3c(cn4C)C[C@H]21 | 15.9% (inactive) | – |
| CCN(C(C)=O)c1cccc(-c2ccnc3c(C#N)cnn23)c1 | 13.7% (inactive) | – |
| CC[C@@H](CO)NC(=O)[C@@H]1C=C2c3cccc4[nH]cc(c34)C[C@H]2N(C)C1 | -5.58% (inactive) | – |
| CCCC1CCCCN1 (stereo not given) | 10.4% (inactive) | – |
| Clc1cccc(N2CCNCC2)c1 | 6.59% (inactive) | – |
| c1ccc2c(c1)Nc1ccccc1S2 | – | inactive |
| Cc1sc2c(c1C)C(c1ccc(Cl)cc1)=N[C@@H](CC(=O)OC(C)(C)C)c1nnc(C)n1-2 | – | 743 nM (active) |
| CC[N+]1(C)CCCC(OC(=O)C(O)(c2ccccc2)c2ccccc2)C1 (stereo not given) | 18.4% (inactive) | – |
| C#CCOC(C(=O)OCCN(C)C)(c1ccccc1)c1ccccc1 | 28.5% (inactive) | – |
| CC1NCCOC1c1ccccc1 (stereo not given) | 16.1% (inactive) | – |
| Cc1ncc(CNC(=O)N(CCCl)N=O)c(N)n1 | -13.3% (inactive) | – |
| CCN(CC)C(=O)N[C@@H]1C=C2c3cccc4[nH]cc(c34)C[C@@H]2N(C)C1 | 20.3% (inactive) | – |
| CCCC(C)(COC(N)=O)COC(=O)NC(C)C (stereo not given) | – | inactive |
| CC(C)CC(N(C)C)C1(c2ccc(Cl)cc2)CCC1 (stereo not given) | – | inactive |
| C[C@]12C/C(=C/O)C(=O)C[C@@H]1CC[C@@H]1[C@@H]2CC[C@@]2(C)[C@H]1CC[C@]2(C)O | 18.9% (inactive) | – |
| O=C1NCN(c2ccccc2)C12CCN(CC1COc3ccccc3O1)CC2 (stereo not given) | -4.32% (inactive) | – |
| Nc1ccncc1 | 23.3% (inactive) | – |
| Cc1ccc(-c2nc3ccc(C)cn3c2CC(=O)N(C)C)cc1 | 9.91% (inactive) | – |
